# Laboratory results from the supplement of paper PMC3545927.
# The other results are listed elsewhere or left out. How many sequences the whole screen found active is unknown.
# Target: furin, P09958
# Experiment: furin cleavage Z-score vs untreated control; higher = more cleavage, active = 3.5 or more, inactive = 1 or less, 8 variable residues between constant flanks
# Procedure, shortened: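 Sequencing of released DNA, tagged with adapters by PCR, gave read counts used as abundance. That DNA was freed when purified furin cut N-terminally bead-bound 8-mer peptides fused to a cDNA oligonucleotide, in 0.01 ml reactions at 1:10 enzyme:substrate in 50 mM HEPES pH 7.5 with CaCl2 and NaCl, lasting 7.5, 15 or 30 min. The cleavage Z-score was the lowess-adjusted log count versus furin-free reactions, scaled by median absolute deviation.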
# Sequence of furin, P09958 (P09958 whole entry): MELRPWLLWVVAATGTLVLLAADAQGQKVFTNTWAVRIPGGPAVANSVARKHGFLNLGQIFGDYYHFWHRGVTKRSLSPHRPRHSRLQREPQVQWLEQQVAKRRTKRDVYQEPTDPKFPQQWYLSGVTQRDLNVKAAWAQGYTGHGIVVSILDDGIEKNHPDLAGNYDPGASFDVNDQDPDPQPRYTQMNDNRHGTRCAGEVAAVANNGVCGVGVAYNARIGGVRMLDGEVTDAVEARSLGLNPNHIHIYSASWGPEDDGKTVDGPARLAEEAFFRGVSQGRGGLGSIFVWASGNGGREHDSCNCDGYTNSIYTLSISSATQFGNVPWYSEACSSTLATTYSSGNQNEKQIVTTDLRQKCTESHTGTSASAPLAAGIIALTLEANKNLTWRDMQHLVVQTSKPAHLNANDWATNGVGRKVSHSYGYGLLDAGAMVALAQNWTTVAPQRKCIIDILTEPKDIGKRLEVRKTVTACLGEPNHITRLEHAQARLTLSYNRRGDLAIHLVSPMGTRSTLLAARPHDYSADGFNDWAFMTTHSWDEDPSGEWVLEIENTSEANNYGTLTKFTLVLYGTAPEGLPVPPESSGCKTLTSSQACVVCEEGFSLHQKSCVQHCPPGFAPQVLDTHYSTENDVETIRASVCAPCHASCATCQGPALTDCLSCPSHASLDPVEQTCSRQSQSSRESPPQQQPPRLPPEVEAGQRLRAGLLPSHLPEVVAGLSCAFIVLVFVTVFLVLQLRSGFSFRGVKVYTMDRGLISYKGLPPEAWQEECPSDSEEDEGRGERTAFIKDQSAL
Sequence,furin cleavage Z-score (7.5 min),furin cleavage Z-score (15 min),furin cleavage Z-score (30 min)
CAITLPQDAVAGNASASA [HC898],-0.191 (inactive),-0.999 (inactive),-1.58 (inactive)
CAITAYAQQTAGNASASA [HC675],-0.902 (inactive),-0.292 (inactive),-0.928 (inactive)
CAGADTAACGAGNASASA [HC654],-0.934 (inactive),-0.244 (inactive),-0.368 (inactive)
CACGWAGWLLAGNASASA [HC206],0.181 (inactive),-0.831 (inactive),-0.0867 (inactive)
CAENTTPCSGAGNASASA [HC1981],-1.67 (inactive),0.267 (inactive),-0.382 (inactive)
CASAPSLKATAGNASASA [HC1264],-1.75 (inactive),-0.175 (inactive),-1.74 (inactive)
CAMEECSQQLAGNASASA [HC1762],1.29,0.207 (inactive),0.503 (inactive)
CAMAARMKRKAGNASASA [FS-1467],8.01 (active),8.75 (active),8.6 (active)
CAVCPRMKRKAGNASASA [FS-385],6.36 (active),7.19 (active),7.64 (active)
CAMEECSQHKAGNASASA [HC1774],-0.682 (inactive),0.0797 (inactive),-0.301 (inactive)
CAGARRAKRKAGNASASA [FS-1326],5.27 (active),5.92 (active),5.79 (active)
CAEVVSSTWVAGNASASA [HC135],0.7 (inactive),-1.48 (inactive),0.771 (inactive)
CAVFTGLTHIAGNASASA [HC941],-1.4 (inactive),0.134 (inactive),-1.78 (inactive)
CAQMVIIKLGAGNASASA [HC628],1.18,-0.535 (inactive),0.271 (inactive)
CAKKRRATRFAGNASASA [FS-450],1.73,3.42,4.38 (active)
CAILQRLKRIAGNASASA [FS-1346],3.62 (active),3.86 (active),6.79 (active)
CAQNERSYRIAGNASASA [FS-183],-0.223 (inactive),1.02,0.628 (inactive)
CAIFKRKKRIAGNASASA [FS-1212],3.24,3.6 (active),5.56 (active)
CAKTNRKTRFAGNASASA [FS-345],1.94,3.24,4.81 (active)
CANPQRFDRIAGNASASA [FS-1039],-0.635 (inactive),-0.196 (inactive),0.174 (inactive)
CAFLEVVTSTAGNASASA [HC2267],-1.17 (inactive),-0.113 (inactive),-1.92 (inactive)
CARAFTEAMTAGNASASA [HC1539],0.545 (inactive),-0.418 (inactive),0.0305 (inactive)
CAVAYYRGLDAGNASASA [HC868],0.403 (inactive),1.75,-1.15 (inactive)
CAAHWGVLAGAGNASASA [HC336],-1.27 (inactive),-1.2 (inactive),-0.699 (inactive)

Sequence,furin cleavage Z-score (7.5 min),furin cleavage Z-score (15 min),furin cleavage Z-score (30 min)
CAKKRRKKRIAGNASASA [FS-936],3.69 (active),6.37 (active),7.05 (active)
CASLHLKKRIAGNASASA [FS-625],-0.694 (inactive),-1.61 (inactive),0.811 (inactive)
CAIQSRRKKIAGNASASA [FS-443],0.424 (inactive),-0.328 (inactive),0.24 (inactive)
CAEWLRKKRIAGNASASA [FS-418],0.96 (inactive),1.09,1.3
CAIYCRKKRIAGNASASA [FS-806],2.51,0.629 (inactive),4.48 (active)
CAYREVPCHRAGNASASA [HC2429],1.27,-0.258 (inactive),-1.27 (inactive)
CACNDSLNTGAGNASASA [HC375],-1.58 (inactive),0.314 (inactive),-2.54 (inactive)
CAVVCCSMAYAGNASASA [HC2063],0.877 (inactive),1.72,0.58 (inactive)
CAKKIRGKRFAGNASASA [FS-672],6.75 (active),8.84 (active),7.44 (active)
CADRSRGKRFAGNASASA [FS-410],7.7 (active),10.3 (active),8.8 (active)
CATTPSSGSWAGNASASA [HC55],-0.371 (inactive),-0.739 (inactive),-0.54 (inactive)
CAVVCCSMSYAGNASASA [HC94],0.423 (inactive),0.141 (inactive),0.568 (inactive)
CADEVDGVDEAGNASASA [CS2],-0.934 (inactive),-0.925 (inactive),-0.54 (inactive)
CAPCTPLPAPAGNASASA [HC1195],-0.0603 (inactive),-1.7 (inactive),-1.53 (inactive)
CALELRRVRSAGNASASA [FS-605],0.493 (inactive),1.94,2.52
CASAGRHVRSAGNASASA [FS-1408],8 (active),10.8 (active),7.16 (active)
CAPLRRFWRSAGNASASA [FS-1602],-0.433 (inactive),-0.244 (inactive),0.194 (inactive)
CADRSRRVRSAGNASASA [FS-1190],12.9 (active),12.1 (active),9.2 (active)
CAHLKRDTEDAGNASASA [FS-2863],-0.885 (inactive),0.879 (inactive),-0.411 (inactive)
CAFSSRDERSAGNASASA [FS-588],-0.242 (inactive),-1.07 (inactive),-1.76 (inactive)
CAPKSRIVRSAGNASASA [FS-369],14.9 (active),13.8 (active),11.4 (active)
CAHLKRRVRSAGNASASA [FS-793],11.8 (active),10.6 (active),9.61 (active)
CASAGHTVSGAGNASASA [HC356],-0.221 (inactive),-0.0745 (inactive),0.22 (inactive)
